# Screening results: PubChem BioAssay, National Center for Advancing Translational Sciences (NCATS)
# Sampled rows, rich in hits. Any-hit rate of the full collection: about 8.1%.
# MCF10A rerep = A quantitative high throughput screen for small molecules that induce DNA re-replication in MCF 10a normal breast cells; MCF 10A DNA re-replication, Hoechst nuclear intensity, 48 h; Potency, µM (series often up to 46.1 µM), inactives show at the top dose activity, positive = re-replication, actives largely listed as activators; 350,000 compounds, 2.9% hits; AID 624296, 2012; note: % of control where 0% means no effect; nearly all actives have a fitted effect of over 50% in size
# ELG1 DNA repair = qHTS screen for small molecules that inhibit ELG1-dependent DNA repair in human embryonic kidney (HEK293T) cells expressing luciferase-tagged ELG1. 330,000 compounds, 2.3% hits. AID 504467, 2011. HEK293T ELG1-luciferase reporter, luminescence, 16 h; DNA damage induced by 5-fluorouridine. Potency, µM (series often up to 46.1 µM), for the others: at the top dose activity change, negative = inhibition, hits mostly inhibitors; note: % is set by controls: 0 for no effect and ±100 for the full control effect; nearly all actives have a fitted effect of over 55% in size
#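 DMSO vehicle served as the neutral condition. Each well held 2,000 cells given 5-fluorouridine plus compound; after 16 hr at 37 °C/5% CO2, ONE-Glo was added and luciferase measured 30 min later.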
# SW480 rereplic = A quantitative high throughput screen for small molecules that induce DNA re-replication in SW480 colon adenocarcinoma cells; SW480 DNA re-replication, Hoechst DNA content imaging, 48 h; Potency, µM (highest dose often 46.1 µM), without a hit: top-dose re-replication activation, usual class: activators; 340,000 compounds, 1.8% hits; note: % of control where 0% means no effect; nearly all actives have a fitted effect of over 55% in size
#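 Readout is total intensity of Hoechst-stained nuclei, excited at 405 nm and collected at 500-530 nm. Compound treatment lasted 48 hr at 37 C in 5% CO2 before staining.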
# KB-V1 cytotox = qHTS assay for MDR1-selective chemotherapeutics: Primary screen using the drug-selected MDR subline cells KB-V1 | Potency, µM (titrated, usually from 46.1 µM), actives largely listed as cytotoxic | KB-V1 MDR cells viability, CellTiter-Glo, 72 h | 400,000 compounds, 3.4% hits | AID 1347076, 2019; note: % is set by controls: 0 for no effect and ±100 for the full control effect; nearly all actives have a fitted effect of over 60% in size
#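 qHTS viability screen in drug-selected KB-V1 MDR cells: 72 h compound treatment at 37 degrees C, ATP luminescence end point.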
# KB-3-1 tox = qHTS assay for MDR1-selective chemotherapeutics: Primary screen using the parental adenocarcinoma cell KB-3-1. KB-3-1 viability, CellTiter-Glo ATP luminescence, 72 h. Potency, µM (highest dose often 46.1 µM), actives largely listed as cytotoxic. 400,000 compounds, 1.4% hits. AID 1347075, 2019; note: % is set by controls: 0 for no effect and ±100 for the full control effect; nearly all actives have a fitted effect of over 60% in size
#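 Luminescent ATP read-out (CellTiter-Glo) measures survival of drug-naive KB-3-1 cells after 72 h compound exposure at 37 °C. Titration series was screened from lowest to highest concentration, with DMSO vehicle plates as background controls.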
# The depositor's hits bear a star; i = inactive; ? = inconclusive; / = no result shown; ! = a repeat was not active. Calls come from the whole dose curve; as a rule, active = well fitted curve in the direction sought with a large enough effect; inconclusive = small, poorly fitted or top-dose-only effect, or another doubt; inactive = no such curve, though single readings can be large; an effect the other way counts as inactive or inconclusive. Potency is the fitted concentration of half-maximal effect.
SMILES,MCF10A rerep,ELG1 DNA repair,SW480 rereplic,KB-V1 cytotox,KB-3-1 tox
COc1ccc(N(C(=O)c2cccnc2)S(=O)(=O)c2cc(OC)ccc2OC)cc1,5%,-1%,0%,/,/
CNC(=S)N1N=C(c2ccc(C)cc2)CC1c1ccc(Cl)cc1 (stereo not drawn),15%,16µM*,1%,i,i
CCOC(=O)Nc1ccc(/C=C/c2ccnc3ccccc23)cc1,/,/,/,i,i
COc1ccccc1NS(=O)(=O)c1cccc(NS(=O)(=O)c2ccc(Cl)c(C(=O)O)c2)c1,5%,?,-4%,i,i
Cc1cccc(NC(=O)CCCN2C(=S)NC(C)(C)CC2C)c1C (stereo not drawn),2%,1%,-8%,i,i
O=C1c2ccccc2CCc2ccccc21,-2%,/,-1%,i,i
Clc1ccc(CN2C3=NCCCN3c3ccccc32)cc1Cl,16µM*,-9%,10%,?,?
O=C(Nc1ccccn1)C1CCN(C(=O)c2ccc(Cl)cc2)CC1,/,/,/,i,i
COc1cccc(CNCCSc2nnnn2C)c1OCc1ccc(Cl)cc1Cl,/,/,/,i,?
O=C(N/N=C/c1c(O)n(Cc2ccccc2)c(=O)c2ccccc12)c1cccnc1,?,?,23%,?,18µM*
CCCc1nc2ccccc2c(C(=O)OCC(=O)NCc2ccc3c(c2)OCO3)c1CC,18µM*,?,10%,i,?
CCCCN(C)CCCNC(=O)C1CCN(S(=O)(=O)CCC)CC1,/,/,/,i,i
Cc1ccc(C)c(OCCC(=O)OCC(=O)NCCNC(=O)COC(=O)CCOc2cc(C)ccc2C)c1,-5%,11%,-2%,i,i
CC(C)c1ccccc1NC(=O)Cn1c(-c2ccccc2Cl)nc2ccccc21,-1%,3%,28%,?,i
O=C(NC1CCCCC1)N1CCCC(c2nc(-c3ccc(S(=O)(=O)N4CCCC4)cc3)no2)C1 (stereo not drawn),6%,?,-1%,3.7µM*,?
COC(=O)CN1C(=O)Nc2ccc(Br)cc2C1c1ccccc1Cl (stereo not drawn),?,-3%,4%,i,?
CNC(=O)c1ccc(NC(=O)CC23CC4CC(CC(C4)C2)C3)cc1,23%,9.2µM*,-7%,i,i
CSCCC(C(=O)NCc1ccccc1)n1c(-c2ccc3c(c2)CCO3)nc2ccccc21 (stereo not drawn),/,/,/,?,i
O=C(CSc1ccc(Cl)cc1)N1CCN(c2ccc([N+](=O)[O-])cc2Cl)CC1,?,?,-5%,16µM*,?
O[C@@H](c1cc(C(F)(F)F)nc2c(C(F)(F)F)cccc12)[C@H]1CCCCN1,?,15%,?,?,18µM*!
CCOc1ccccc1-n1c(N)c(C(=O)OC)c2nc3ccccc3nc21,/,/,/,i,i
COc1ccccc1NC(=S)N/N=C/c1cccc(C)c1,?,?,?,?,15µM*
COc1cc(/C=C(\C#N)c2nc3ccccc3s2)ccc1OCC(=O)Nc1ccccc1,6.5µM*,4%,?,9.2µM*,?
CCOC(=O)c1sc2nc3c(cc2c1N)COC(C)(CC)C3 (stereo not drawn),18µM*,?,?,i,i
Cc1ccc(NC(=O)CSc2nc3ccccc3c(=O)n2CCC(=O)NC2CCCCC2)cc1C,/,/,/,i,i
SMILES,MCF10A rerep,ELG1 DNA repair,SW480 rereplic,KB-V1 cytotox,KB-3-1 tox
CC(=O)N1CCc2cc(S(=O)(=O)NCCC(=O)N3CCN(Cc4ccccc4)CC3)ccc21,26%,?,3%,16µM*,?
O=C(Nc1ccc(F)c(Cl)c1)c1cc(C2CCCN(S(=O)(=O)c3ccccc3)C2)on1 (stereo not drawn),/,/,/,i,i
O=C(N/N=C/c1ccccn1)c1c[nH]c2ccccc12,2%,?,-5%,i,i
O=C(CCSc1ccc(Cl)cc1)N1CCN(c2ccc(O)cc2)CC1,?,8.2µM*,?,?,?
O=C(Nc1ccc(F)c(Cl)c1)C1Cc2c(-c3ccco3)ccnc2O1 (stereo not drawn),/,/,/,21µM*,?
Cc1ccccc1-c1nc2c(=O)n(C)c(=O)nc-2n(C)n1,/,/,/,?,2.1µM*
CCCCn1c(SCC(=O)Nc2cc(NC(=O)c3ccco3)ccc2C)nc2ccccc2c1=O,?,16µM*,1%,?,i
Cc1ccsc1/C=C1\SC(N2CC(C)OC(C)C2)=NC1=O (stereo not drawn),-38%,?,2%,18µM*,?
CC(C)Cn1c(N)c(C(=O)COC(=O)CCc2nc3ccccc3s2)c(=O)n(C)c1=O,20%,-26%,-4%,i,i
CC(C)N(C(=O)NC(=O)Nc1ccc(S(=O)(=O)N2CCCC2)cc1)S(C)(=O)=O,0.65µM*,-6%,2%,i,i
Cc1ccc(NC(=O)Cn2c(=O)oc3cc(S(=O)(=O)N4CCC(C)CC4)ccc32)cc1Cl,/,/,/,i,i
Cn1ccnc1-c1ccc(-c2nccn2C)cc1,16%,8%,3%,i,i
COc1cc(NC(=O)C2=C(N3CCOCC3)/C(=C/c3ccc(Cl)cc3)CC2)cc(OC)c1OC,?,16µM*,-96%,?,i
Cc1ccc(NC(=O)c2cc(-c3ccccc3)nn2-c2ccccc2)cc1,21µM*,?,28%,21µM*,?
O=C(NNC(=O)c1cccc(S(=O)(=O)N2CCN(c3ccccc3)CC2)c1)c1ccc(Cl)cc1,?,-12%,-4%,16µM*,i
COc1ccc(CNC(=O)C(C)Sc2nc3ccccc3c(=O)n2CC2CCCO2)cc1 (stereo not drawn),-2%,3%,-3%,5.8µM*,i
COc1ccc(C(C(=O)NC2CCCCC2)N(C(=O)CCl)c2ccc(OC)cc2)cc1 (stereo not drawn),18µM*,?,?,3.7µM*,5.8µM*
COc1cc(NC(=O)CN2Cc3ccccc3C2=O)cc(OC)c1OC,/,/,/,i,i
CCC(=O)N1N=C(c2ccccc2)CC1c1ccc([N+](=O)[O-])cc1 (stereo not drawn),12%,-1%,?,15µM*,i
CC(C)c1ccc(C(=O)N2CCOCC2c2cc(C(=O)Nc3ccccc3)no2)cc1 (stereo not drawn),/,/,/,i,i
COc1ccccc1Cn1cnc2cccnc21,-8%,22%,-7%,i,i
Cc1ccc(S(=O)(=O)NNC(=O)c2cc(C)cs2)cc1,0%,-5%,-9%,i,i
